The values below come from PubChem BioAssay (NCI).

The nature of experiment [1]: NCI Yeast Anticancer Drug Screen. Data for the rad50 strain (AID 155).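 Further: 0% = growth of vehicle-only cultures of the same strain.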 Particulars: S. cerevisiae rad50 strain growth inhibition, stronger effect = higher value. A digest of the protocol: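 Readout: growth inhibition relative to vehicle-treated cultures. Compound exposure was carried out in a genetically defined yeast strain deficient in DNA damage repair.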
The nature of experiment [2]: NCI Yeast Anticancer Drug Screen. Data for the mec2-1 strain (AID 157). Particulars: S. cerevisiae mec2-1 strain, stronger effect = higher value. A digest of the protocol:
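Each compound was tested on mec2-1 yeast, a strain altered in DNA damage repair or cell cycle control. Growth inhibition is reported relative to vehicle.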

Experiment [3] can be described thus: NCI Yeast Anticancer Drug Screen. Data for the sgs1 mgt1 strain (AID 161).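 Further: 0% = growth of cultures given vehicle only.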 Conditions: S. cerevisiae sgs1 mgt1 strain, stronger effect = higher value. The essentials:
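Mutant yeast exposed to compound; growth scored against vehicle-only wells.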

Experiment [4] can be described thus: NCI Yeast Anticancer Drug Screen. Data for the cln2 rad14 strain (AID 165).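 Further: 0% = growth equal to vehicle treated cultures.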 Conditions: S. cerevisiae cln2 rad14 strain, stronger effect = higher value. A digest of the protocol:
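Test compounds were added to cln2 rad14 yeast cultures; inhibition of growth was then determined by comparison with vehicle treatment.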

The nature of experiment [5]: NCI Yeast Anticancer Drug Screen. Data for the bub3 strain (AID 167). Conditions: S. cerevisiae bub3 mutant strain, stronger effect = higher value. The essentials: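 Readout: yeast growth inhibition, expressed relative to vehicle-only wells. The test organism is a mutant strain from a panel with lesions in DNA repair or checkpoint genes.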
Experiment [6] in a line: NCI Yeast Anticancer Drug Screen. Data for the mlh1 rad18 strain (AID 175). Conditions: S. cerevisiae mlh1 rad18 strain growth inhibition, stronger effect = higher value. A digest of the protocol: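 Inhibition values reflect reduced growth of mutant yeast versus vehicle-treated controls following compound exposure; the mutations affect DNA damage repair.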
Setting [7] is: at 5.0 µM (retest, dose inferred, filed as 0.5).
Setting [8] is: at 50.0 µM (retest, dose inferred, filed as 5.0).

The structures appear in SMILES notation. “And” between values parts separate entries of the source, which are not always exact repeats. Equal values may be shown once. Compounds without any hit were thinned out: in the full panel of roughly 79,000, 15% have a hit. More than one record can exist for a structure, and the calls need not agree. The source made the active and inactive calls. No stated cut-off is given here; in the data, active means growth inhibition above about 70%; inactive means the rest.

Take `COc1cc2c(c(OC)c1OC)-c1ccc(O)c(=O)cc1C(NC(C)=O)CC2` (centres undefined): the growth inhibition is 1% (inactive) in experiment [1] (setting [7]); 3% (inactive) in experiment [1] (setting [8]); -26.1% (inactive) in experiment [1] (at 50.0 µM); -1% (inactive) in experiment [2] (setting [7]); -8% (inactive) in experiment [2] (setting [8]); 17.3% (inactive) in experiment [2] (at 50.0 µM). The growth inhibition in experiment [3] (setting [7]) was -15% (inactive); in experiment [3] (setting [8]), 16% (inactive); in experiment [3] (at 50.0 µM), -1.4% (inactive); in experiment [4] (setting [7]), -21% (inactive); in experiment [4] (setting [8]), 8% (inactive); in experiment [4] (at 50.0 µM) it was 45.5% (inactive). In addition, the growth inhibition is -7% (inactive) in experiment [5] (setting [7]); 6% (inactive) in experiment [5] (setting [8]); 1.05% (inactive) in experiment [5] (at 50.0 µM); -9% (inactive) in experiment [6] (setting [7]); -2% (inactive) in experiment [6] (setting [8]); 59.6% (inactive) in experiment [6] (at 50.0 µM).
On to `O=[N+]([O-])c1ccc(O)c(Cl)c1`, for which the growth inhibition in experiment [1] (setting [7]) is -3% (inactive); in experiment [1] (setting [8]) it was 41% (inactive); in experiment [1] (at 50.0 µM), 68.7% (inactive); in experiment [2] (setting [7]), -2% (inactive); in experiment [2] (setting [8]), 54% (inactive); in experiment [2] (at 50.0 µM), 78.9% (active). Further, the growth inhibition in experiment [3] (setting [7]) is -4% (inactive); in experiment [3] (setting [8]), 44% (inactive); in experiment [3] (at 50.0 µM), 66% (inactive); in experiment [4] (setting [7]), -12% (inactive); in experiment [4] (setting [8]) it was 57% (inactive); in experiment [4] (at 50.0 µM) it was 52.2% (inactive). Further, the growth inhibition in experiment [5] (setting [7]) is -5% (inactive); in experiment [5] (setting [8]) it was 25% (inactive); in experiment [5] (at 50.0 µM), 64.5% (inactive); in experiment [6] (setting [7]), -5% (inactive); in experiment [6] (setting [8]), 53% (inactive); in experiment [6] (at 50.0 µM), 70.8% (active).
On to `CCNC(=O)O/N=C1/C=C2CC[C@@H]3C(CC[C@@]4(C)C3CC[C@@H]4OC(=O)NCC)[C@@]2(C)CC1` (some centres undefined), for which the growth inhibition in experiment [1] (setting [7]) was 94% (active); in experiment [1] (setting [8]), 66% (inactive); in experiment [1] (at 50.0 µM), 97.8% (active); in experiment [2] (setting [7]) it was 97% (active); in experiment [2] (setting [8]), 45% (inactive); in experiment [2] (at 50.0 µM), 98.1% (active). For the same molecule, the growth inhibition is 97% (active) in experiment [3] (setting [7]); 72% (active) in experiment [3] (setting [8]); 97.5% (active) in experiment [3] (at 50.0 µM); 96% (active) in experiment [4] (setting [7]); 14% (inactive) in experiment [4] (setting [8]); 96.2% (active) in experiment [4] (at 50.0 µM). Further, the growth inhibition in experiment [5] (setting [7]) was 93% (active); in experiment [5] (setting [8]) it was 58% (inactive); in experiment [5] (at 50.0 µM), 97.2% (active); in experiment [6] (setting [7]) it was 97% (active); in experiment [6] (setting [8]), 69% (inactive); in experiment [6] (at 50.0 µM), 97.5% (active).
`O=C(O)c1cc[c]([Hg])cc1`: the growth inhibition in experiment [1] (setting [7]) is -1% (inactive); in experiment [1] (setting [8]), 5% (inactive); in experiment [1] (at 50.0 µM) it was 38.4% (inactive); in experiment [2] (setting [7]), -2% (inactive); in experiment [2] (setting [8]), 3% (inactive); in experiment [2] (at 50.0 µM), 25.6% (inactive). For the same molecule, the growth inhibition is 1% (inactive) in experiment [3] (setting [7]); 5% (inactive) in experiment [3] (setting [8]); 36% (inactive) in experiment [3] (at 50.0 µM); -3% (inactive) in experiment [4] (setting [7]); -4% (inactive) in experiment [4] (setting [8]); 2.65% (inactive) in experiment [4] (at 50.0 µM). In addition, the growth inhibition is 0% (inactive) in experiment [5] (setting [7]); -7% (inactive) in experiment [5] (setting [8]); -5.4% (inactive) in experiment [5] (at 50.0 µM); 1% (inactive) in experiment [6] (setting [7]); 3% (inactive) in experiment [6] (setting [8]); 38.2% (inactive) in experiment [6] (at 50.0 µM).
For the molecule `Oc1ccc(Cl)cc1Sc1cc(Cl)ccc1O`, the growth inhibition is 99% (active) and 98% (active) and 90% (active) in experiment [1] (setting [7]); 100% (active) and 99% (active) in experiment [1] (setting [8]); 99.3% (active) and 41% (inactive) and 99.6% (active) in experiment [1] (at 50.0 µM); 98% (active) and 94% (active) and 68% (inactive) in experiment [2] (setting [7]); 100% (active) and 99% (active) in experiment [2] (setting [8]); 99.5% (active) and 99.7% (active) in experiment [2] (at 50.0 µM). Also, the growth inhibition in experiment [3] (setting [7]) was 96% (active) and 98% (active) and 88% (active); in experiment [3] (setting [8]), 99% (active) and -8% (inactive); in experiment [3] (at 50.0 µM), 99.5% (active) and 99.6% (active) and 99.7% (active); in experiment [4] (setting [7]), 98% (active) and 94% (active); in experiment [4] (setting [8]), 100% (active) and 99% (active); in experiment [4] (at 50.0 µM), 99% (active) and 99.3% (active) and 99.2% (active). The growth inhibition in experiment [5] (setting [7]) is 99% (active) and 88% (active) and 68% (inactive); in experiment [5] (setting [8]), 100% (active) and 99% (active); in experiment [5] (at 50.0 µM), 99.3% (active) and 99.5% (active) and 99.6% (active); in experiment [6] (setting [7]), 99% (active) and 89% (active); in experiment [6] (setting [8]), 100% (active) and 99% (active); in experiment [6] (at 50.0 µM), 99.3% (active) and 99.5% (active) and 99.4% (active).
Regarding `S=C(S)N1CCCCC1`, the growth inhibition in experiment [1] (setting [7]) is 42% (inactive) and 15% (inactive); in experiment [1] (setting [8]), 57% (inactive) and 13% (inactive); in experiment [1] (at 50.0 µM), 73.5% (active) and 45.1% (inactive) and 29.9% (inactive); in experiment [2] (setting [7]) it was 38% (inactive) and 19% (inactive); in experiment [2] (setting [8]) it was 60% (inactive) and 6% (inactive); in experiment [2] (at 50.0 µM) it was 45.7% (inactive) and 90.3% (active) and 31.6% (inactive). Further, the growth inhibition was 42% (inactive) and 15% (inactive) in experiment [3] (setting [7]); 99% (active) and 41% (inactive) in experiment [3] (setting [8]); 60.5% (inactive) and 97.8% (active) and 25.5% (inactive) in experiment [3] (at 50.0 µM); 76% (active) and 3% (inactive) in experiment [4] (setting [7]); 99% (active) and -48% (inactive) in experiment [4] (setting [8]); 29.4% (inactive) and 33.2% (inactive) and 0.25% (inactive) in experiment [4] (at 50.0 µM). In addition, the growth inhibition was 56% (inactive) and 0% (inactive) in experiment [5] (setting [7]); 90% (active) and -1% (inactive) in experiment [5] (setting [8]); 37.6% (inactive) and 99.3% (active) and -10.9% (inactive) in experiment [5] (at 50.0 µM); 46% (inactive) and 31% (inactive) in experiment [6] (setting [7]); 56% (inactive) and 27% (inactive) in experiment [6] (setting [8]); 52.8% (inactive) and 70.8% (active) and 59.6% (inactive) in experiment [6] (at 50.0 µM).
As for `Cc1cc[n+](C2=C(Nc3ccc(Cl)cc3Cl)C(=O)c3ccccc3C2=O)cc1`, the growth inhibition is 41% (inactive) in experiment [1] (setting [7]); 90% (active) in experiment [1] (setting [8]); 92.3% (active) in experiment [1] (at 50.0 µM); -1% (inactive) in experiment [2] (setting [7]); 58% (inactive) in experiment [2] (setting [8]); 61.5% (inactive) in experiment [2] (at 50.0 µM). Further, the growth inhibition in experiment [3] (setting [7]) was 1% (inactive); in experiment [3] (setting [8]) it was 59% (inactive); in experiment [3] (at 50.0 µM), 66.4% (inactive); in experiment [4] (setting [7]), 4% (inactive); in experiment [4] (setting [8]), 39% (inactive); in experiment [4] (at 50.0 µM), 40.2% (inactive). In addition, the growth inhibition in experiment [5] (setting [7]) was 5% (inactive); in experiment [5] (setting [8]) it was 78% (active); in experiment [5] (at 50.0 µM) it was 61.1% (inactive); in experiment [6] (setting [7]), 4% (inactive); in experiment [6] (setting [8]) it was 58% (inactive); in experiment [6] (at 50.0 µM) it was 81% (active).
`ClC(C[n+]1ccccc1)c1ccccc1` (centres undefined): the growth inhibition in experiment [1] (setting [7]) was 8% (inactive); in experiment [1] (setting [8]), 22% (inactive); in experiment [1] (at 50.0 µM), 71% (active) and -9.25% (inactive); in experiment [2] (setting [7]), 3% (inactive); in experiment [2] (setting [8]), 16% (inactive); in experiment [2] (at 50.0 µM) it was 34.2% (inactive) and -1.25% (inactive). Moreover, the growth inhibition was 10% (inactive) in experiment [3] (setting [7]); 35% (inactive) in experiment [3] (setting [8]); 64.4% (inactive) and -1.8% (inactive) in experiment [3] (at 50.0 µM); 4% (inactive) in experiment [4] (setting [7]); 3% (inactive) in experiment [4] (setting [8]); -2.5% (inactive) and 7.5% (inactive) in experiment [4] (at 50.0 µM). Moreover, the growth inhibition is 1% (inactive) in experiment [5] (setting [7]); 6% (inactive) in experiment [5] (setting [8]); 26.4% (inactive) and 11.1% (inactive) in experiment [5] (at 50.0 µM); 10% (inactive) in experiment [6] (setting [7]); 51% (inactive) in experiment [6] (setting [8]); 60.6% (inactive) and 4.6% (inactive) in experiment [6] (at 50.0 µM).
